Several values for one entry are separate records, joined by “and”; a condition that tells them apart may be missing. Identical values can stand only once. About 6,500 (4.3%) of roughly 150,000 compounds were called active. Roughly 12% stayed inconclusive and do not appear here. The entries come from a sample that favours actives as a whole. Unmarked numbers belong to inactive results. Calls come from the whole dose curve; as a rule, active = well fitted inhibition curve with a large enough effect (not every such curve was filed as active); inconclusive = small, poorly fitted or top-dose-only effect, or another doubt; inactive = no such curve, though single readings can be large or run the other way.
% is set by controls: 0 for no effect and ±100 for the full control effect; potency is the fitted concentration of half-maximal effect.

In the test the target is 15-hydroxyprostaglandin dehydrogenase [NAD(+)] (Homo sapiens) (UniProt P15428). Nature of the test: qHTS Assay for Inhibitors of HPGD (15-Hydroxyprostaglandin Dehydrogenase). The note with it: purified HPGD, NADH fluorescence kinetic, PGE2 substrate; activity change, negative = inhibition: active compounds read low. Put shortly: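 20 nM HPGD preincubated 15 min at room temperature with compound in 50 mM Tris-HCl pH 8, 0.01% Tween 20. Started with 1 mM NAD+ and 30 uM prostaglandin E2; NADH fluorescence (360/450 nm) read 5 times over 30-s intervals, last minus first.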
15-hydroxyprostaglandin dehydrogenase [NAD(+)] (Homo sapiens), sequence (P15428 whole entry, looked up): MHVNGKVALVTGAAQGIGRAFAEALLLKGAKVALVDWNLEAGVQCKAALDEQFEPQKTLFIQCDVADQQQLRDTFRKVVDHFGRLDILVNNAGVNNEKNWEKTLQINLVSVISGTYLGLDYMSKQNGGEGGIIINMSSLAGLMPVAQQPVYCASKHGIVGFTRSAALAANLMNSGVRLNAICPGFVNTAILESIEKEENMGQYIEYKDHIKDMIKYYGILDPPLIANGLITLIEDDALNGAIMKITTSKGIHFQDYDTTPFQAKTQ
`COc1ccc(C2C(C#N)=C(/N=C/N3CCOCC3)OC3=C2C(=O)CC(C)(C)C3)cc1OC` (stereo not given): the activity change, negative = inhibition was -16.4%. Turning to `CCc1c(C)n([O-])c2c([n+]1=O)CCCCC2`, the activity change, negative = inhibition is -4.11%. In the case of `Cc1ccc2nc(SCc3nnc(-c4ccccc4[N+](=O)[O-])o3)c(C#N)cc2c1`, the Potency is 1 µM (active). With `Cc1cc(NC(=O)Nc2ccccc2)n(-c2ccccc2)n1`, the activity change, negative = inhibition is -0.703%. Still for that read-out and setting: the figure for `CCCCC/C=C\C/C=C\C/C=C\CCCCC(=O)NCC(=O)O` is -3.51%; for `Cn1cc(CCC(=O)NCc2ccc3c(c2)OCO3)c2ccccc21` it is -17.1%.

For `COc1ccccc1NC(=O)CSc1nc2sc(C)c(C)c2c(=O)n1Cc1ccco1`, the activity change, negative = inhibition is -18.7%. In the case of `COc1ccc2c(c1)O[C@@H](c1ccc3c(c1)OCO3)[C@H](OC(=O)NCCc1ccc(OC)c(OC)c1)C2=O`, the activity change, negative = inhibition was -3.81%. In the case of `O=C(Nc1ccccc1N1CCN(C(=O)c2ccccc2)CC1)c1ccc2c(c1)OCO2`, the activity change, negative = inhibition was -1.04%. Turning to `Cc1ccccc1N/C(SCc1ccc(Cl)cc1)=C(/C#N)C(N)=O`, the activity change, negative = inhibition is -18.2%.

For `C/C(=N/NS(=O)(=O)c1ccccc1)c1ccc(NC(=O)C(F)(F)F)cc1`, the activity change, negative = inhibition was -4.99%. With `O=C(Nc1ccc2nc3n(c(=O)c2c1)CCCCC3)c1ccccc1Cl`, the activity change, negative = inhibition is -20.5%. As to `Cc1cccc(NC(=O)CSc2nc3[nH]ncc3c(=O)[nH]2)c1`, the activity change, negative = inhibition was -11%. Turning to `CCC(C)C(=O)Nc1cc([N+](=O)[O-])ccc1Cl` (stereo not given), the activity change, negative = inhibition was -1.06%. Take `Clc1ccc(CSc2nnc(/C=C/c3ccccc3)o2)c(Cl)c1`: the activity change, negative = inhibition is -24.9%. Regarding `O=S(=O)(Nc1ccc(Oc2ncccn2)c(Cl)c1)c1ccc(F)cc1`, the Potency is 35.5 µM (active). Consider `CCN(CC)C(=O)CSc1nnc(-c2cccc(OC)c2)o1`, for which the activity change, negative = inhibition is -11.1%. `S=c1[nH]nc(CSCc2ccc(Cl)cc2Cl)n1-c1ccccc1`: the Potency was 3.16 µM (active). `CN(CC(=O)NC1CCCCC1)S(=O)(=O)c1ccc(Br)s1`: the activity change, negative = inhibition was -1.92%. Turning to `COc1cc(OC)cc(-c2nc3nc(C)c(CCC(=O)NCc4ccco4)c(C)n3n2)c1`, the activity change, negative = inhibition is -10.9%. Regarding `CC1CCCN(C(=O)c2ccc3c(c2)C(=O)N(CCC2=CCCCC2)C3=O)C1` (stereo not given), the Potency is 0.891 µM (active). As to `O=C(O)c1cccc(S(=O)(=O)NCCO)c1`, the activity change, negative = inhibition is -3.87%. As for `CCC(C)NC(=O)c1cc(Cl)ccc1OC` (stereo not given), the activity change, negative = inhibition was -11.4%.

On to `OC[C@H]1O[C@@H](n2cnc3c(N[C@H]4CC5CCC4C5)ncnc32)[C@H](O)[C@@H]1O` (stereo not given in full), for which the activity change, negative = inhibition is -25%. Still for that read-out and setting: the figure for `C=CCOC(=O)NC(c1ccc(F)c(F)c1)C(C(=O)COC)C(=O)OC` (stereo not given) is -10.1% and -9.32%; for `CC(=O)NC1C(OCc2ccccc2)OC(COC(C)=O)C(OC(C)=O)C1OC(C)=O` (stereo not given) it is -0.385%. Take `COc1ccc(-c2nc(-c3ccccc3)oc2Nc2ccc3ccccc3c2)cc1`: the activity change, negative = inhibition is -1.48%. Turning to `COc1ccc(C(=O)ON=C2c3ccccc3-c3ccccc32)cc1OC`, the activity change, negative = inhibition was -23.4%. Take `COc1ccccc1OCCC(=O)OCC(=O)NCc1ccccc1`: the activity change, negative = inhibition is -9.44%.

With `COC(C(=O)Nc1ccc(C(C)=O)cc1)c1ccccc1` (stereo not given), the activity change, negative = inhibition was -9.31%. As to `O=C(Cc1cc(=O)[nH][nH]1)N/N=C/c1ccccc1[N+](=O)[O-]`, the activity change, negative = inhibition is -14.9%.

For the molecule `CC(C)CNC(=O)COC(=O)/C=C/c1ccco1`, the activity change, negative = inhibition was -11.3%. Consider `COC(=O)C1=C(C(=O)OC)[C@@H]2N(Cc3ccccc3)c3ccccc3[C@@]23C[C@@H](C(=O)OC)N(S(=O)(=O)c2ccc(C(F)(F)F)cc2)C3=N1`, for which the activity change, negative = inhibition is -11.4%. On to `CCOC(=O)c1cc2n(c1N)-c1ccccc1C2=O`, for which the Potency is 31.6 µM (active). Take `Cc1cc(C)c(C#N)c(SCS(=O)c2ccc(C(C)(C)C)cc2)n1` (stereo not given): the Potency is 15.8 µM (active). For `Cc1ccccc1CN1CCN(C(=O)c2cccc(F)c2)CC1`, the activity change, negative = inhibition was 2.95%. In the case of `Clc1ccc(C2=CSC3=Nc4cccc5cccc(c45)N23)cc1`, the Potency was 7.94 µM (active). Take `CCc1ccccc1NC(=O)c1cccs1`: the activity change, negative = inhibition was -5.77%.

Turning to `CCCc1nnc(NC(=O)CN2C(=O)c3ccccc3S2(=O)=O)s1`, the Potency was 14.1 µM (active).

On to `Cc1ccc(CN2CCN(/N=C/c3cccnc3)CC2)c(C)c1`, for which the activity change, negative = inhibition was -0.74%. Take `CCCc1cc(=O)[nH]c(SCc2cc(=O)oc3c(C)c(C)ccc23)n1`: the Potency is 3.55 µM (active). On to `Nc1nc(SCc2ccccc2Cl)n[nH]1`, for which the activity change, negative = inhibition was -3%. Regarding `C=CCn1c(SCc2ccc(Cl)c(Cl)c2)nnc1C(CO)NC(=O)c1ccc(OC)cc1` (stereo not given), the activity change, negative = inhibition is -18.7%. `CC(Nc1oc(-c2ccccc2)nc1-c1ccccc1)c1ccccc1` (stereo not given): the activity change, negative = inhibition was 0.641% and -7.86%. On the same count and under the same terms, with `CC(=O)Oc1ccc(C(=O)Nc2nccs2)cc1` the figure was -13.6%; with `Cn1cnc(C(F)(F)F)c1-c1ccc([N+](=O)[O-])cc1`, -0.963%; with `COc1cccc(C(=O)Nc2cc3c(cc2Br)OCCCO3)c1`, -9.03%. Take `Cn1c(=O)[nH]c(=O)c2c1nc(Br)n2CCCCSc1nc2ccccc2o1`: the Potency was 25.1 µM (active). For the molecule `C=CCn1c(CSc2nc3ccccc3s2)nnc1SCC(=O)NCc1ccco1`, the Potency is 17.8 µM (active). In the case of `CC(C)=C1SC(N2CCN(c3cccc(C)c3)CC2)=NC1=O`, the activity change, negative = inhibition is -16.6%.
